Entries with a potency or affinity are not part of this list. Records with an inconclusive call do not appear. Values without a mark were called inactive.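 Rule for the calls: active = in every test run, a fitted half-maximal concentration for signal decrease at or below twice the highest tested concentration; inconclusive = runs disagree, flat 30 to 70% decrease, or poor fit; inactive = the rest.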
test: activation of miR-122 Renilla sensor silencing – cell-based, Huh7 psiCHECK-miR122, Renilla luciferase, cherry-picked, dose response (AID 651956); conditions: Huh7 psiCHECK-miR122 Renilla luciferase reporter, 48 h; series mostly up to 35 µM; activity change, negative = signal decrease: at the top concentration;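 note: Renilla luciferase from a miR-122 sensor reporter so lower signal means miR-122 activation; 0% = median neutral control wells and -100% = median positive control wells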

| SMILES | activity change, negative = signal decrease [%] |
| --- | --- |
| O=C(CC(F)(F)F)N1C[C@@H]2[C@H](c3ccccc31)[C@@H](CO)N2C(=O)C1CCCC1 | -32.5 |
| O=C(Nc1ccccc1F)N1C[C@H]2[C@@H](c3ccccc31)[C@@H](CO)N2C(=O)C1CC1 | -13.7 |
| CC(=O)Nc1ccc2c(c1)C(=O)N(C)[C@@H]1CC[C@H](CC(=O)NC3CCCCC3)O[C@H]1CO2 | 85.8 |
| C/C=C/c1ccc([C@@H]2[C@H](CO)N(Cc3ccccn3)[C@H]2CNC(=O)CC)cc1 | 60.6 |
| COc1ccc(-c2c(-c3ccccc3)c(C(=O)C(=O)NCCCN(C)C)n3ccc4cc(OC)c(OC)cc4c23)cc1OC | -109 |
| COc1cc(-c2nnc(-c3ccco3)o2)ccc1OCc1ccccc1 | -42.4 |
| COC(=O)C[C@H]1CC[C@H]2[C@H](COc3ccc(NC(=O)NC(C)C)cc3C(=O)N2C)O1 | -0.168 |
| CCCNC(=O)N1C[C@@H]2[C@H](c3ccccc31)[C@@H](CO)N2Cc1cc(F)ccc1F | -0.833 |
| CC(=O)Nc1ccc2c(c1)C(=O)N(C)[C@H]1CC[C@H](CC(=O)Nc3ccccc3Cl)O[C@@H]1CO2 | 152 |
| COc1ccccc1NC(=O)Nc1ccc2c(c1)C(=O)N(C)[C@H]1CC[C@H](CC(=O)Nc3ccc4c(c3)COC4)O[C@@H]1CO2 | 78.8 |
| CCCNC(=O)C[C@@H]1CC[C@@H]2[C@H](COc3ccc(NC(=O)Nc4ccccc4F)cc3C(=O)N2C)O1 | -38.3 |
| COc1cccc(-c2nn(-c3ccccc3)cc2CO)c1 | -36.7 |
| CCCNC(=O)N1[C@H](CNC(C)=O)[C@H](c2ccc(C3=CCCC3)cc2)[C@@H]1CO | -20 |

Source: PubChem BioAssay AID651956 (Broad Institute, 2012)
